PubChem BioAssay AID1159580 (chemical genetic matrix, 2015)
Values joined by “and” are separate entries in the source; they are usually repeats but may differ in a detail not shown here. Equal values may be shown once. Among all 5,500 compounds or so, about 2,000 (36%) were called active. Inconclusive results (about 18%) are left out. Cut-off read from the data, not from the text of the source: active = normalized growth mostly below about 0.91 (no sharp cut-off); inconclusive = no clear call, values can overlap the other calls; inactive = mostly above about 0.92. Some of the results follow.

Assay: chemical genetic growth profiling, strain panel (AID 1159580);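 note: tested at 20 µM; growth read once vehicle control cultures reached saturation at 30 °C; 1 = growth at the plate median or of vehicle wells; lower values mean less growth of the strain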
Conditions: S. cerevisiae deletion strains, growth OD

Measured: normalized growth

COc1ccc2[nH]cc(CCN)c2c1
inactive: locus YAL013W, strain DEP1, stronger effect = lower value 0.982 | locus YAL021C, strain ccr4, stronger effect = lower value 1.04 | locus YAL026C, strain drs2, stronger effect = lower value 0.987 | locus YAL030W, strain snc1, stronger effect = lower value 0.995 | locus YAL040C, strain CLN3, stronger effect = lower value 0.967 | locus YBL061C, strain skt5, stronger effect = lower value 0.989 | locus YBR009C, strain hhf1, stronger effect = lower value 1.02 | locus YBR021W, strain FUR4, stronger effect = lower value 0.985 | locus YBR023C, strain chs3, stronger effect = lower value 1 | locus YBR171W, strain sec66, stronger effect = lower value 0.993 | locus YBR229C, strain ROT2, stronger effect = lower value 0.95 | locus YBR231C, strain swc5, stronger effect = lower value 0.986 | locus YBR279W, strain paf1, stronger effect = lower value 0.995 | locus YCL011C, strain gbp2, stronger effect = lower value 1.01 | locus YCL016C, strain dcc1, stronger effect = lower value 1.02 | locus YCL029C, strain bik1, stronger effect = lower value 0.998 | locus YCL061C, strain MRC1 (second series), stronger effect = lower value 1 | locus YCL061C, strain MRC1, stronger effect = lower value 0.998 | locus YCL069W, strain vba3, stronger effect = lower value 0.992 | locus YCR088W, strain abp1, stronger effect = lower value 0.99 | locus YDL005C, strain med2, stronger effect = lower value 1.02 | locus YDL035C, strain GPR1, stronger effect = lower value 0.985 | locus YDL040C, strain nat1, stronger effect = lower value 0.991 | locus YDL074C, strain BRE1, stronger effect = lower value 0.999 | locus YDL101C, strain DUN1, stronger effect = lower value 0.989 | locus YDL134C, strain PPH21, stronger effect = lower value 0.973 | locus YDL185W, strain tfp1, stronger effect = lower value 0.97 | locus YDL192W, strain arf1, stronger effect = lower value 0.989 | locus YDR001C, strain nth1, stronger effect = lower value 0.989 | locus YDR069C, strain doa4, stronger effect = lower value 0.971 | locus YDR101C, strain arx1, stronger effect = lower value 0.998 | locus YDR137W, strain rgp1, stronger effect = lower value 1.01 | locus YDR150W, strain NUM1, stronger effect = lower value 0.963 and 0.992 | locus YDR159W, strain sac3, stronger effect = lower value 0.933 | locus YDR162C, strain NBP2, stronger effect = lower value 0.945 | locus YDR195W, strain ref2 0.951 | locus YDR297W, strain sur2, stronger effect = lower value 0.989 | locus YDR318W, strain mcm21, stronger effect = lower value 0.995 | locus YDR334W, strain swr1, stronger effect = lower value 0.982 | locus YDR335W, strain msn5, stronger effect = lower value 0.995 | locus YDR363W, strain ESC2, stronger effect = lower value 0.978 | locus YDR388W, stronger effect = lower value 0.986 | locus YDR392W, strain spt3, stronger effect = lower value 0.951 | locus YDR502C, strain sam2, stronger effect = lower value 0.995 | locus YEL003W, strain gim4, stronger effect = lower value 0.986 | locus YEL037C, strain rad23, stronger effect = lower value 0.988 | locus YEL061C, strain CIN8 (second series), stronger effect = lower value 0.989 | locus YEL061C, strain CIN8, stronger effect = lower value 0.977 | locus YER002W, strain NOP16, stronger effect = lower value 1.01 | locus YER015W, strain faa2, stronger effect = lower value 1 | locus YER016W, strain bim1, stronger effect = lower value 0.991 | locus YER110C, stronger effect = lower value 0.964 | locus YER111C, strain swi4, stronger effect = lower value 1 | locus YER155C, strain BEM2 (second series), stronger effect = lower value 0.978 | locus YER155C, strain BEM2, stronger effect = lower value 0.993 | locus YER167W, strain BCK2, stronger effect = lower value 0.987 | locus YFR010W, strain ubp6, stronger effect = lower value 0.979 | locus YGL078C, strain dbp3, stronger effect = lower value 0.984 | locus YGL086W, strain mad1, stronger effect = lower value 0.966 | locus YGL167C, strain pmr1, stronger effect = lower value 0.994 | locus YGL173C, strain kem1, stronger effect = lower value 0.997 | locus YGL227W, strain vid30, stronger effect = lower value 0.983 | locus YGL240W, strain doc1, stronger effect = lower value 0.986 | locus YGL248W, strain PDE1, stronger effect = lower value 0.981 | locus YGL253W, strain hxk2, stronger effect = lower value 0.974 | locus YGR078C, strain PAC10, stronger effect = lower value 0.999 | locus YGR135W, strain pre9, stronger effect = lower value 0.989 | locus YGR229C, strain SMI1, stronger effect = lower value 1.02 | locus YGR252W, strain gcn5, stronger effect = lower value 0.843 | locus YHR013C, strain ard1, stronger effect = lower value 0.973 | locus YHR027C, strain rpn1, stronger effect = lower value 1 | locus YHR030C, strain SLT2, stronger effect = lower value 0.985 | locus YHR079C, strain IRE1 (second series), stronger effect = lower value 0.992 | locus YHR094C, strain hxt1, stronger effect = lower value 0.984 | locus YHR129C, strain ARP1, stronger effect = lower value 0.996 | locus YHR142W, strain chs7, stronger effect = lower value 1 | locus YHR200W, strain rpn10, stronger effect = lower value 0.991 | locus YIL066C, strain RNR3, stronger effect = lower value 0.99 | locus YIL073C, strain SPO22, stronger effect = lower value 0.938 | locus YIL125W, strain kgd1, stronger effect = lower value 0.975 | locus YIR030C, strain dcg1, stronger effect = lower value 0.976 | locus YJL092W, strain hpr5, stronger effect = lower value 0.999 | locus YJL095W, strain BCK1 (second series), stronger effect = lower value 0.992 | locus YJL095W, strain BCK1, stronger effect = lower value 1.04 | locus YJL115W, strain asf1, stronger effect = lower value 0.99 | locus YJL129C, strain trk1, stronger effect = lower value 0.995 | locus YJL134W, strain LCB3, stronger effect = lower value 0.988 | locus YJL154C, strain vps35, stronger effect = lower value 0.981 | locus YJL164C, strain tpk1, stronger effect = lower value 1.02 | locus YJL166W, strain qcr8, stronger effect = lower value 1.01 | locus YJL168C, strain set2, stronger effect = lower value 0.999 | locus YJL187C, strain SWE1 (second series), stronger effect = lower value 0.993 | locus YJL187C, strain SWE1, stronger effect = lower value 1.01
